Here are results for 27 compounds from PubChem BioAssay (Tox21).

Unmarked numbers belong to inactive results. Records with an inconclusive call do not appear. Calls of active or inactive are those of the source. Unless noted, calls follow the shape of the dose curve; as a rule, active = well fitted curve in the direction sought with a large enough effect in the repeat runs; inconclusive = weak or mixed curves; inactive = no such curve, though single readings can be large; an effect the other way counts as inactive or inconclusive.

A short description of assay [1]: qHTS assay to identify small molecule antagonists of the estrogen receptor alpha (ER-alpha) signaling pathway using the BG1 cell line in the presence of 0.1 nM 17-beta-estradiol - cell viability counter screen (AID 1259241). Also: nearly all actives have a fitted effect of over 40% in size. Also: potency is read from the fitted curve at half-maximal effect. The method in brief:
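Viability in VM7Luc4E2 cells after 22 hr compound exposure under 0.1 nM 17beta-estradiol stimulation, by CellTiter-Fluor.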

Assay [2] is described as follows: qHTS assay to identify small molecule antagonists of the androgen receptor (AR) signaling pathway using the MDA cell line in the presence of 0.5 nM R1881 - cell viability counter screen (AID 1259242). Also: nearly all actives have a fitted effect of over 45% in size. The essentials: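 MDA-kb2 cells (MMTV-luciferase, AR/GR responsive) were treated with compounds plus 0.5 nM R1881 (final) for 16 hr at 37C, 0% CO2. Viability was then read in the same wells as live-cell protease fluorescence (CellTiter-Fluor, 30 min).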

The nature of assay [3]: qHTS assay to identify small molecule phospholipidosis (PLD) inducers (AID 1259344; active = well fitted curve in the direction sought with a large enough effect; an effect the other way counts as inactive or inconclusive). The method in brief:
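HepG2 cells grown on collagen I take up LipidTOX Red while exposed to compound for 24 h; after fixation they are imaged at 20x and pit metrics are extracted.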

The nature of assay [4]: qHTS assay to identify small molecule HDAC inhibitors (AID 1259364). Also: nearly all actives have a fitted effect of over 45% in size. Also: potency is read from the fitted curve at half-maximal effect. The essentials: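 Wild-type HCT-116 cells, plated overnight at 37 C, exposed to compounds 2 hr at 37 C; luminogenic HDAC-Glo substrate then added 30 min at room temperature. Luminescence reports relative endogenous class I/II HDAC activity.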
Assay [5] in a line: qHTS assay to identify small molecule HDAC inhibitors - cell viability counter screen (AID 1259365). Also: series mostly up to about 92 µM; nearly all actives have a fitted effect of over 50% in size. The essentials:
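Cytotoxicity was gauged in wild-type HCT-116 cells after a brief 2hr treatment with DMSO-dissolved compounds at 37C and 5% CO2, using CellTiter-Glo luminescence developed for 30min at room temperature.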

Assay [6] is described as follows: qHTS assay to identify small molecule agonists of the sonic hedgehog signaling (Shh) pathway - cell viability counter screen (AID 1259366). Also: nearly all actives have a fitted effect of over 50% in size. Also: potency is read from the fitted curve at half-maximal effect. The essentials: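 Stable Gli1-Luc NIH/3T3 clone, 2,000 cells/well. Compound exposure 24hr at 37C. Read-out: CellTiter-Fluor fluorescence.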
Assay [7] is described as follows: qHTS assay to identify small molecule antagonists of the sonic hedgehog signaling (Shh) pathway - cell viability counter screen (AID 1259367). Also: nearly all actives have a fitted effect of over 55% in size. Also: potency is read from the fitted curve at half-maximal effect. The essentials:
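After a 4 hr settling period, 3T3 Gli1-Luc cells were treated with DMSO-dissolved chemicals and conditioned medium, kept 24 hr at 37C in 5% CO2, and assayed for viability by CellTiter-Fluor fluorescence following 1 hr reagent incubation.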

Assay [8] concerns the target Estrogen receptor (Homo sapiens) (UniProt P03372). The experiment in a line: qHTS assay to identify small molecule antagonists of the estrogen receptor alpha (ER-alpha) signaling pathway using the BG1 cell line in the presence of 0.1 nM 17-beta-estradiol (AID 1259244). Also: nearly all actives have a fitted effect of over 50% in size. The essentials: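 VM7Luc4E2 cells (endogenous full-length ER-alpha, 4×ERE-luciferase), kept 5 days in phenol red-free, charcoal-stripped FBS medium; 4,000 cells/well. Compounds added with 0.1 nM (final) 17beta-estradiol, 22 hr at 37C; luminescence read with ONE-Glo after 30 min.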

Assay [9] can be described thus: qHTS assay to identify small molecule agonists of the sonic hedgehog signaling (Shh) pathway (AID 1259368; calls by dose curve;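 also: NIH/3T3-derived 3T3Gli1-Luc cells carrying a stable Gli1-driven firefly luciferase reporter; series mostly up to about 92 µM; nearly all actives have a fitted effect of over 15% in size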). The essentials:
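NIH/3T3-derived 3T3Gli1-Luc cells with stably integrated Gli1-driven firefly luciferase, 2,000 cells/well, compounds added after 4 hr. Incubated 24 hr at 37C, 5% CO2; luminescence read after 30 min with luciferase reagent at room temperature.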

Chain of Estrogen receptor (Homo sapiens) (P03372 whole entry, looked up): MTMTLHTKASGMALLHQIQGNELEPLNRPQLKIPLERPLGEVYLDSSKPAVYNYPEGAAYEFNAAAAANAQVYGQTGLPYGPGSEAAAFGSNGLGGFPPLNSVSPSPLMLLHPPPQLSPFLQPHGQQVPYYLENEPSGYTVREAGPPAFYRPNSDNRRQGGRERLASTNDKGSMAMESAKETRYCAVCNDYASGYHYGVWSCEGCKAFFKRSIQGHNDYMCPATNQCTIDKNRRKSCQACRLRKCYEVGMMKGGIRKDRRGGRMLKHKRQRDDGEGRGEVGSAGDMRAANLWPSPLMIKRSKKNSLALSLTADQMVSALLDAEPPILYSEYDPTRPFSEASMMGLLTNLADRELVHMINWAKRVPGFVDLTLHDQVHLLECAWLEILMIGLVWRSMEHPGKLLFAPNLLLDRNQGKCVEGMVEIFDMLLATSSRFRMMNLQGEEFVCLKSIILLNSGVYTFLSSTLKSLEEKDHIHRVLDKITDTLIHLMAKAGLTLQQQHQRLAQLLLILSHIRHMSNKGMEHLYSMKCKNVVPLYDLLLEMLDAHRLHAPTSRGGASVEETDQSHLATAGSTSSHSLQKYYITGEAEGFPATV

`OCc1ccccc1O`: the Potency result in [1], in assay [4], in assay [6] and in assay [7] was “inactive” throughout. Further, the outcome in assay [2], in assay [3] and in [5] was inactive.

With `CC(C)(C)c1ccc(OC(=O)c2ccccc2O)cc1`, the Potency result in assay [1], in assay [8], in assay [6], in assay [7] and in [9] was “inactive” each time. For the same compound, the outcome in assay [2] and in assay [5] was inactive. For the same compound, in [4], the Potency is 27.3 µM (active).

`CCN1CC(CCN2CCOCC2)C(c2ccccc2)(c2ccccc2)C1=O` (centres undefined): the Potency entry in assay [1] and in [4] was “inactive” in each case. Also, the outcome in assay [2], in assay [3] and in assay [5] was inactive.

As for `CC1=CC(=O)CC(C)(C)C1=O`, the Potency entry in [1], in [8], in assay [6], in assay [7] and in assay [9] was “inactive” throughout. The outcome in assay [2] and in assay [5] was inactive.

As for `Nc1ccc(Oc2ccc(N)c(N)c2)cc1`, the Potency is 48.6 µM (active) in assay [1] and 30.6 µM (active) in assay [4]. Moreover, the outcome in assay [2] and in [5] was inactive. Further, the Potency entry in [8] and in assay [7] was “inactive” throughout.

As to `CC(C)O`, the Potency entry in [1] and in assay [4] was “inactive” throughout. For the same compound, the result in [2], in [3] and in assay [5] was inactive.

`O=C(Cl)c1cccc([N+](=O)[O-])c1`: the Potency result in assay [1], in assay [8], in [4], in assay [6], in [7] and in assay [9] was “inactive” in each case. Further, the outcome in assay [2] and in assay [5] was inactive.

Regarding `O=[N+]([O-])c1nccn1CO[C@@H](CO)[C@H](O)CO`, the Potency entry in assay [1], in assay [4], in [6], in [7] and in assay [9] was “inactive” in each case. Also, the result in assay [2], in assay [3] and in assay [5] was inactive.

`CC(C)NCC(O)COc1ccc(CCOCC2CC2)cc1` (centres undefined): the Potency result in assay [1], in [4], in assay [6], in assay [7] and in assay [9] was “inactive” each time. Moreover, the outcome in assay [2], in assay [3] and in assay [5] was inactive.

As for `CCCCCCCCCCCCCCCCOP(=O)([O-])OCC[N+](C)(C)C`, the Potency entry in [1], in [4], in assay [6], in assay [7] and in [9] was “inactive” each time. Further, the outcome in [2], in assay [3] and in [5] was inactive.

In the case of `CCc1nnc(NS(=O)(=O)c2ccc(N)cc2)s1`, the Potency entry in [1], in assay [4], in [6] and in [7] was “inactive” in each case. Moreover, the outcome in [2], in assay [3] and in assay [5] was inactive.

With `CCN(O)CC`, the Potency result in assay [1] and in assay [9] was “inactive” throughout. For the same compound, the outcome in [2] and in [5] was inactive. Further, the Potency is 26.7 µM (active) in [4], 30 µM (active) in assay [6] and 21.2 µM (active) in [7].

In the case of `C1CCOC1`, the Potency result in [1], in assay [4], in assay [6], in assay [7] and in [9] was “inactive” in each case. Also, the outcome in assay [2] and in [5] was inactive.

`Nc1ccc2ccccc2c1S(=O)(=O)O`: the Potency result in [1], in assay [4], in [6] and in assay [7] was “inactive” each time. In addition, the outcome in [2] and in [5] was inactive.

Take `CCNCCO`: the Potency result in assay [1], in assay [4], in assay [6] and in [7] was “inactive” throughout. The outcome in assay [2] and in [5] was inactive.

As for `O=C(O)[C@@H](O)[C@H](O)[C@H](O)[C@@H](O)C(=O)O`, the Potency result in assay [1], in assay [4], in [6], in assay [7] and in [9] was “inactive” each time. Besides, the result in [2], in assay [3] and in assay [5] was inactive.

In the case of `C=O`, the Potency result in [1], in [4], in [6], in [7] and in [9] was “inactive” in each case. The result in assay [2], in assay [3] and in assay [5] was inactive.

Regarding `ClC(Cl)Cl`, the Potency entry in [1], in assay [4] and in assay [9] was “inactive” throughout. The result in [2], in [3] and in assay [5] was inactive. The Potency in assay [7] is 42.9 µM (active).

As to `CCCCNCCCC`, the Potency result in [1], in [4], in [6], in [7] and in assay [9] was “inactive” throughout. For the same compound, the result in assay [2] and in assay [5] was inactive.

For `CN(CC1(C)CCCO1)S(=O)(=O)c1ccc(Cl)c(S(N)(=O)=O)c1` (centres undefined), the Potency entry in assay [1], in [4], in [6], in assay [7] and in assay [9] was “inactive” each time. Also, the outcome in assay [2] and in assay [5] was inactive.

With `CCCN(CCC)C(=O)C(CCC(=O)O)NC(=O)c1ccccc1` (centres undefined), the Potency entry in [1], in assay [4], in assay [6] and in [9] was “inactive” in each case. For the same compound, the outcome in [2], in assay [3] and in [5] was inactive.

On to `NCCC(O)(P(=O)(O)O)P(=O)(O)O`, for which the Potency entry in assay [1], in assay [4], in assay [6], in assay [7] and in assay [9] was “inactive” in each case. Further, the outcome in [2], in assay [3] and in [5] was inactive.

As to `CC1(C)C(=O)N(Cl)C(=O)N1Br`, the Potency entry in [1], in assay [4], in [6] and in assay [7] was “inactive” throughout. Also, the outcome in assay [2] and in assay [5] was inactive.

With `CCC1(C)NC(=O)NC1=O` (centres undefined), the Potency result in assay [1], in assay [4], in assay [6], in [7] and in assay [9] was “inactive” in each case. In addition, the result in assay [2] and in assay [5] was inactive.

Take `CCOC(=O)c1ccccc1O`: the Potency entry in assay [1], in assay [4], in assay [6], in assay [7] and in assay [9] was “inactive” in each case. The result in [2], in assay [3] and in [5] was inactive.

As for `C/C(=N\O)[C@@H](C)NCC(C)(C)CN[C@H](C)/C(C)=N/O`, the Potency result in assay [1], in assay [4], in [6], in [7] and in assay [9] was “inactive” in each case. The outcome in [2] and in assay [5] was inactive.

For the compound `Cc1ccccc1C(=O)Nc1ccc(C(=O)N2CCCC(O)c3cc(Cl)ccc32)c(C)c1` (centres undefined), the Potency result in assay [1], in [4], in assay [6] and in [7] was “inactive” throughout. Further, the result in assay [2] and in assay [5] was inactive.
